Measurements reported in PubChem BioAssay.
Calls of active or inactive are those of the source.

Assays:
[1] = compound effects on lung adenocarcinoma cell viability – A549, calcein-AM fluorescence, 48 h, basal, profiling panel (AID 1162); details: higher = more signal
[2] = compound effects on differentiated 3T3-L1 adipocyte viability – cell-based, 3T3-L1 adipocytes, calcein-AM fluorescence, 48 h, basal, profiling panel (AID 1163); details: 3T3-L1 adipocytes viability, higher = more signal
[3] = compound effects on hepatocellular carcinoma cell viability – HepG2, calcein-AM fluorescence, 48 h, basal, profiling panel (AID 1164); details: higher = more signal
[4] = compound effects on multiple myeloma cell viability – MM1S, calcein-AM fluorescence, 48 h, basal, profiling panel (AID 1165); details: higher = more signal;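 note: viability of MM1S multiple myeloma cells under basal unstimulated conditions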
[5] = calcein-AM signal in unstimulated myeloma cells – cell-based, calcein-AM fluorescence, 48 h, PK04 Diversity Set, profiling panel (AID 1166); details: RPMI8226 myeloma viability, higher = more signal;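 note: cells grown under basal conditions without added stimulus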
[6] = JC-1 mitochondrial signal, unstimulated HepG2 cells – cell-based, JC-1 fluorescence, 24 h, 100 nL compound, profiling panel (AID 1167); details: HepG2 mitochondrial potential, higher = more signal
[7] = JC-1 mitochondrial signal, unstimulated adipocytes – cell-based, JC-1 fluorescence, 3T3-L1 adipocytes, 24 h, 100 nL compound, profiling panel (AID 1168); details: JC-1 mitochondrial fluorescence, higher = more signal, called active from +8 up or from −8 down
[8] = JC-1 mitochondrial signal, unstimulated myeloma cells – cell-based, JC-1 fluorescence, RPMI8226, 24 h, 100 nL compound, profiling panel (AID 1169); details: JC-1 mitochondrial potential fluorescence, higher = more signal
[9] = JC-1 mitochondrial signal, unstimulated MM1S myeloma – cell-based, JC-1 fluorescence, 24 h, 100 nL compound, profiling panel (AID 1170); details: MM1S mitochondrial potential, higher = more signal
[10] = resazurin metabolic signal in A549 cells – cell-based, resazurin fluorescence, 24 h, PK04 Diversity Set, profiling panel (AID 1171); details: A549 viability, higher = more signal, called active from +8 up or from −8 down
Note: test concentration not given here.

Row | Structure (SMILES) | z-score [1] | z-score [2] | z-score [3] | z-score [4] | z-score [5] | z-score [6] | z-score [7] | z-score [8] | z-score [9] | z-score [10]
1 | CC(CO)N1C(=O)[C@@H]2[C@H]3C(=O)OCC=C[C@H]3OC23C=CCN(CCN2CCOCC2)C(=O)[C@@H]13 (stereo not given in full) | -0.313 | 0.344 | -0.0457 | 0.646 | -0.0704 | -0.382 | 0.126 (inactive) | 0.0907 | 0.12 | -0.147 (inactive)
2 | COc1ccc([Si](C)(C)[C@H]2[C@H](CC(=O)N(CCO)Cc3ccccc3)O[C@@]3(C(=O)N(Cc4cccc(N5CCOC5=O)c4)c4ccccc43)[C@@H]2C)cc1 | -1.49 | 0.836 | -2.16 | -1.79 | -4.29 | 0.917 | -0.606 (inactive) | -1.16 | -1.56 | -3.44 (inactive)
3 | C=CCOC(=O)[C@H]1[C@@H]2C(=O)O[C@@H](c3ccccc3)[C@@H](c3ccccc3)N2[C@@H](c2ccc(OCCOC(=O)[C@H]3C[C@H]4C(=O)N[C@@H](CCCCNC(C)=O)C(=O)N4[C@H]3c3ccc(O)cc3)cc2)[C@]12C(=O)Nc1ccccc12 | 1.72 | 0.496 | 1.27 | -0.643 | 1.03 | -0.297 | -0.0783 (inactive) | -0.748 | -0.175 | 2.07 (inactive)
4 | CCCNC(=O)[C@@]1(c2ccc([N+](=O)[O-])cc2)CC(=O)N(C2CCCCC2)[C@@H]1c1ccc(CO)cc1 | 0.663 | 0.29 | 0.196 | -0.409 | 0.46 | 0.536 | -1.19 (inactive) | -0.506 | 0.773 | 1.13 (inactive)
5 | COCCOC(=O)N1C(=O)[C@@]2(c3cc(C#CC4=CCCCC4)ccc31)[C@H](c1ccc(OCCO)cc1)N1[C@H](c3ccccc3)[C@H](c3ccccc3)OC(=O)[C@H]1[C@@H]2C(=O)NC[C@H](O)c1ccccc1 | 0.148 | 0.72 | 0.688 | -1.54 | -2.03 | -0.9 | 0.758 (inactive) | -0.784 | -0.964 | 0.607 (inactive)
6 | CCOC(=O)C1=C[C@@H](c2ccccc2)N(S(=O)(=O)c2ccc(C)cc2)[C@H]1c1ccccc1Cl | -0.968 | -0.426 | 0.0009 | -0.938 | -0.435 | 2.6 | 0.422 (inactive) | 1.01 | 0.38 | 1.09 (inactive)
7 | COC(=O)c1ccc([C@H](NC(=O)c2ccco2)[C@]2(C)C[C@H]2C2CCCCC2)cc1 | -1.13 | -1.2 | -2.43 | -2.65 | -3.28 | -2.5 | -1.02 (inactive) | -0.89 | -1.12 | -2.55 (inactive)
8 | CC1=C[C@@]2(CO)C(=O)[C@]3(CO3)[C@@H]1[C@H]1[C@]2(C)C=C(CO)C(=O)[C@]12CO2 | 0.23 | 0.263 | -0.164 | -3.33 | -0.753 | -0.38 | -0.311 (inactive) | 0.249 | -2.11 | 0.474 (inactive)
9 | COC(=O)[C@@]1(Cc2ccc(OC)cc2)[C@@H]2C(=CC(=O)[C@H]2CC(=O)C(=O)N(C)C)CN1C(=O)c1ccccc1 | -1.85 | 0.271 | -1.12 | -2.29 | -4.37 | 0.607 | -0.283 (inactive) | -0.843 | -1.16 | -1.34 (inactive)
10 | O=C1O[C@@H](c2ccccc2)[C@@H](c2ccccc2)N2[C@@H](c3ccc(O)cc3)[C@]3(C(=O)Nc4ccc(C#CC5=CCCCC5)cc43)[C@@H](C(=O)NC[C@H](O)c3ccccc3)[C@H]12 | 0.0793 | 0.294 | -1.86 | -3.33 | -4.54 | -2.26 | 1.33 (inactive) | -1.06 | -1.1 | -1.49 (inactive)
11 | C=C(C(=O)CC[C@@H](OC(C)=O)c1ccc(CO)o1)C(C)C | -0.306 | -0.317 | -0.261 | -1.39 | -0.812 | -1.5 | 0.241 (inactive) | 0.544 | -0.591 | 0.246 (inactive)
12 | CO[C@H]1O[C@H](CO)[C@@H](OC(=O)Nc2ccccc2-c2ccccc2)[C@H](OC(=O)Nc2ccc3c(c2)OCO3)[C@H]1OC(=O)Nc1ccc2c(c1)OCO2 | 0.673 | -0.31 | -0.521 | -1.02 | -2.75 | 0.844 | 1.48 (inactive) | -1.01 | 0.823 | 0.262 (inactive)
13 | COC(=O)[C@@]1(Cc2ccc(F)cc2)[C@H]2c3cc(C(=O)N(C)C)n(Cc4cc(F)cc5c4OCOC5)c3C[C@H]2CN1C(=O)c1ccccc1 | 0.217 | 0.572 | 0.607 | -1.25 | -1.9 | 1.76 | -0.737 (inactive) | -0.74 | -0.942 | -1.8 (inactive)
14 | CC(C)C[C@@H]1NC(=O)[C@@H]2C[C@H](C(=O)NCCCCN(C)C)[C@H](c3cccc(OCCO)c3)N2C1=O | 0.355 | 0.507 | -1.2 | 0.26 | 0.54 | -0.627 | 0.454 (inactive) | -0.601 | -0.443 | 0.389 (inactive)
15 | CC1CC/C=C\[C@H]2OC34C=CCN(C(C)C)C(=O)[C@H]3N(CCCCCCO)C(=O)[C@@H]4C2C(=O)O1 (stereo not given in full) | -0.868 | 1.53 | 0.25 | 1.2 | 0.626 | -0.0558 | -0.0814 (inactive) | -0.426 | -1.04 | 0.599 (inactive)
16 | O=C1NC(=O)C2C1C=CC(C(O)CCc1ccccc1)N2Nc1ccc(Cl)cc1Cl (stereo not given) | -0.308 | -0.217 | -0.588 | -2.19 | -1.19 | -2.19 | -1.75 (inactive) | -0.236 | -0.0222 | -0.768 (inactive)
17 | CC(C)N1C(=O)C[C@@](C(=O)NCCCN(C)C)(c2ccc([N+](=O)[O-])cc2)[C@H]1c1ccc(CO)cc1 | 0.173 | 0.165 | -0.093 | -0.367 | 0.768 | -0.459 | -1.18 (inactive) | 0.701 | 0.169 | -0.28 (inactive)
18 | C=CCNC(=O)[C@H]1[C@@H]2C(=O)O[C@@H](c3ccccc3)[C@@H](c3ccccc3)N2[C@@H](c2ccc(O)cc2)[C@]12C(=O)Nc1ccc(C#CC3(O)CCCCCC3)cc12 | -0.0001 | 0.0111 | -1.37 | -1.65 | -4.08 | -2.86 | -1.62 (inactive) | -1.25 | -0.291 | 0.421 (inactive)
19 | O=C1O[C@H](c2ccccc2)[C@H](c2ccccc2)N2[C@H]1[C@@H](C(=O)NC[C@H](O)c1ccccc1)[C@]1(C(=O)Nc3ccc(C#CCCO)cc31)[C@H]2c1ccc(OCCO)cc1 | 1.12 | 1.25 | 1.49 | -0.156 | 0.868 | -0.274 | -0.0786 (inactive) | -0.165 | -0.389 | -0.0659 (inactive)
20 | COc1ccccc1CN1C(=O)c2ccccc2[C@@]2(Cc3ccccc3N(CC(F)(F)F)C2=O)[C@@H]1c1ccc(CO)cc1 | -0.912 | -0.744 | 0.162 | 0.291 | -0.956 | -0.505 | -0.363 (inactive) | -0.0759 | -0.946 | -0.682 (inactive)
21 | CN(C)CCCCNC(=O)[C@@H]1C[C@@H]2C(=O)N[C@@H](Cc3ccccc3)C(=O)N2[C@@H]1c1cccc(OCCO)c1 | 1.74 | 0.296 | 1.13 | -0.729 | 0.573 | 1.88 | 0.76 (inactive) | -0.0777 | 0.108 | -0.0805 (inactive)
22 | O=C1O[C@H](c2ccccc2)[C@H](c2ccccc2)N2[C@H]1[C@@H](C(=O)Nc1nc3ccccc3s1)[C@]1(C(=O)Nc3ccc(C#CC4(O)CCCCCC4)cc31)[C@H]2c1ccccc1OCCO | -0.744 | 0.248 | -1.54 | -3.44 | -4.15 | -2.82 | 2.18 (inactive) | -0.951 | -1.5 | -2.21 (inactive)
23 | CC(C)Cc1ccc(CN2CC[C@@H](NC(=O)Nc3ccccc3)C2)cc1 | -4.11 | -1.07 | -4.91 | -3.11 | -4.03 | -2.75 | 0.465 (inactive) | -1.11 | -3.26 | -2.79 (inactive)
24 | COCCCNC(=O)[C@@]1(Cc2ccccc2CN=[N+]=[N-])N=C(c2ccc(OCCCO)cc2)O[C@H]1c1ccccc1 | -1.15 | 0.759 | -0.798 | -2.93 | -4.32 | 0.331 | -0.00801 (inactive) | -1.25 | -0.69 | 0.385 (inactive)
25 | COCCOC(=O)N1C(=O)[C@@]2(c3cc(C#CC4=CCCCC4)ccc31)[C@H](c1ccccc1OCCO)N1[C@H](c3ccccc3)[C@H](c3ccccc3)OC(=O)[C@H]1[C@@H]2C(=O)Nc1nc2ccccc2s1 | -0.0438 | 0.764 | 0.416 | -2.34 | -3.43 | -2.68 | 0.745 (inactive) | -0.759 | -1.08 | -0.0954 (inactive)
26 | C=CCC(OC(C)=O)[C@@H]1[C@@H](N(Cc2cc3ccccc3o2)C(=O)Cc2ccc(F)cc2)c2cc(OCCCO)ccc2N1C(=O)c1ccc2ccccc2c1 (stereo not given in full) | -0.0032 | -0.0993 | 1.93 | -0.915 | 0.0905 | 0.855 | 0.0661 (inactive) | -0.159 | 0.687 | 0.443 (inactive)
27 | CN(C)C(=O)C1N=C(c2ccc(OCCCO)cc2)N(c2ccccc2)O1 (stereo not given) | 0.676 | -0.214 | 0.411 | 0.237 | -0.254 | 0.261 | 0.756 (inactive) | -0.0214 | -0.911 | 0.304 (inactive)
28 | [N-]=[N+]=Nc1ccccc1[C@@H]1OC(c2ccc(OCCCO)cc2)=N[C@]1(Cc1ccccc1)C(=O)NCC(O)CO (stereo not given in full) | -0.828 | 0.509 | -0.306 | -1.94 | -1.81 | 0.307 | 0.778 (inactive) | -1.15 | -0.318 | -0.545 (inactive)
29 | COc1ccc([Si](C)(C)[C@@H]2[C@@H](CC(=O)N(CCO)Cc3ccccc3)O[C@]3(C(=O)N(c4ccccc4)c4ccccc43)[C@H]2C)cc1 | -2.69 | 1.11 | -4.56 | -2.67 | -4.36 | -0.899 | 0.928 (inactive) | -1.08 | -2.3 | -1.94 (inactive)
30 | O=C(N1CCCCC1)[C@@]1(CCS(=O)(=O)c2ccccc2)COC(c2ccc(OCCCO)cc2)=N1 | 0.606 | -0.609 | 0.299 | -1.03 | 0.0963 | 0.147 | -0.328 (inactive) | -1.13 | -1.16 | 0.327 (inactive)
